The text below walks through data of PubChem BioAssay (NCI).

Compounds without any hit were thinned out: in the full panel of roughly 83,000, 20% have a hit.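 For each line, cells grew in 96-well plates with the test compound present at a single concentration for 48 hours.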 Values without a mark were called inactive. Active and inactive are the calls of the source. The calls were made as follows: active = growth percent below 10; inactive = the rest.

What all share (test): NCI-60 one-dose screen, 48 h (100 = growth as untreated, 0 = no growth, -100 = all killed)
The test system of one test is NCI-H23 lung. To be noted: 10 µM unless noted.
For another test, the system named is NCI-H226 lung. To be noted: 10 µM unless noted.
The test system of a further test is NCI-H322M lung. To be noted: 10 µM unless noted.
Another test deals with HOP-62 NSCLC. The note with it: 10 µM unless noted.
The subject of another test is NCI-H460 lung. To be noted: 10 µM unless noted.
The subject of a further test is HOP-92 NSCLC. The note with it: 10 µM.
In another test the test system is NCI-H522 lung. The note with it: 10 µM unless noted.
A further test has as its system A549/ATCC NSCLC. To be noted: 10 µM unless noted.
Another test concerns 786-0 renal. The note with it: 10 µM unless noted.
The subject of the next test is COLO 205 colon. The note with it: 10 µM unless noted.
The test system of the next test is DU-145 prostate. The note with it: 10 µM unless noted.
The next test concerns K-562 leukemia. The note with it: 10 µM unless noted.
The test system of the next test is MALME-3M melanoma. To be noted: 10 µM unless noted.
A further test concerns MDA-MB-231 breast. The note with it: 10 µM unless noted.
In a further test the test system is SF-268 CNS. To be noted: 10 µM unless noted.
A further test has as its system SF-295 CNS. The note with it: 10 µM unless noted.
The test system of a further test is SF-539 CNS. The note with it: 10 µM unless noted.
The test system of the next test is UACC-257 melanoma. To be noted: 10 µM unless noted.

Consider `COc1cc(/C=C2\C(=O)Nc3cc(Cl)ccc32)ccc1OCc1ccc(F)cc1`, for which the growth in the test on NCI-H23 lung was 101%; with NCI-H226 lung, 91.2%; with NCI-H322M lung, 98.2%; in the test with HOP-62 NSCLC, 95.9%; in the test with NCI-H460 lung, 99%; in the test on HOP-92 NSCLC, 89.2%. Moreover, the growth with NCI-H522 lung was 92.9%; in the test with A549/ATCC NSCLC, 110%; in the test with 786-0 renal, 108%; with COLO 205 colon it was 110%; with DU-145 prostate it was 104%; with K-562 leukemia, 97.7%. Also, the growth in the test with MALME-3M melanoma is 92.7%; in the test on MDA-MB-231 breast, 92.1%; with SF-268 CNS it was 101%; in the test on SF-295 CNS it was 97.1%; in the test with SF-539 CNS, 95%; with UACC-257 melanoma, 109%.

Turning to `CS(=O)(=O)Nc1cc(-c2ccc3ncc(C#N)c(NCc4ccccc4O)c3c2)cnc1Cl`, the growth in the test on NCI-H23 lung was -7.77% (active); with NCI-H226 lung, 16.9%; with NCI-H322M lung, 16.1%; with HOP-62 NSCLC, 3.57% (active); with NCI-H460 lung, 7.88% (active); with HOP-92 NSCLC, -10.8% (active). Also, the growth in the test on NCI-H522 lung is 12.8%; with A549/ATCC NSCLC, 15.8%; in the test with 786-0 renal, 8.24% (active); in the test on COLO 205 colon, 8.91% (active); with DU-145 prostate, 19.2%; in the test with K-562 leukemia, 22.3%. The growth in the test on MALME-3M melanoma is -37.2% (active); in the test with MDA-MB-231 breast it was 6.73% (active); in the test on SF-268 CNS, 6.44% (active); with SF-295 CNS, -14.4% (active); in the test on SF-539 CNS, -14.5% (active); with UACC-257 melanoma, 6.3% (active).

Regarding `COc1ccc(NC2=C(Cl)C(=O)c3nc(C)ccc3C2=O)cc1OC`, the growth with NCI-H23 lung is 59%; with NCI-H226 lung, 97.1%; in the test on NCI-H322M lung, 99%; in the test with HOP-62 NSCLC it was 110%; with NCI-H460 lung it was 100%; with HOP-92 NSCLC, 112%. Also, the growth is 78.8% in the test on NCI-H522 lung; 107% in the test on A549/ATCC NSCLC; 99% in the test on 786-0 renal; 108% in the test on COLO 205 colon; 93% in the test on DU-145 prostate; 7.18% (active) in the test on K-562 leukemia. Besides, the growth with MALME-3M melanoma is 94.5%; in the test with MDA-MB-231 breast, 73%; in the test on SF-268 CNS, 84.7%; in the test on SF-295 CNS, 104%; with SF-539 CNS, 103%; with UACC-257 melanoma it was 91%.

In the case of `COc1cc(Cn2cc3c(c2)-c2onc(CN4CCCC4)c2CC3)cc(OC)c1OC`, the growth is 86% in the test with NCI-H23 lung; 88.4% with NCI-H226 lung; 90.6% in the test with NCI-H322M lung; 92.8% with HOP-62 NSCLC; 109% with NCI-H460 lung; 92.3% in the test with HOP-92 NSCLC. For the same compound, the growth in the test with NCI-H522 lung is 84.2%; with A549/ATCC NSCLC it was 100%; in the test on 786-0 renal, 99.4%; in the test on COLO 205 colon, 109%; with DU-145 prostate it was 75.6%; in the test with K-562 leukemia it was 59.9%. Moreover, the growth is 66.5% in the test on MALME-3M melanoma; 91.3% with MDA-MB-231 breast; 91.4% with SF-268 CNS; 85.8% in the test on SF-295 CNS; 92.7% in the test on SF-539 CNS; 97.1% with UACC-257 melanoma.

For `Cc1c(Cl)cccc1S(=O)(=O)Nc1ccc2c(c1)C(=O)N(C1CCC(=O)NC1=O)C2=O` (centres undefined), the growth in the test on NCI-H23 lung was 102%; in the test with NCI-H226 lung, 66.6%; with NCI-H322M lung it was 88.8%; in the test with HOP-62 NSCLC it was 73.5%; in the test with NCI-H460 lung, 111%; in the test on HOP-92 NSCLC, 49%. Further, the growth in the test on NCI-H522 lung was 94.2%; in the test on A549/ATCC NSCLC, 104%; in the test with 786-0 renal it was 78.9%; with COLO 205 colon, 62.3%; with DU-145 prostate it was 108%; with K-562 leukemia, 101%. In addition, the growth was 55% with MALME-3M melanoma; 46.8% with MDA-MB-231 breast; 82.1% in the test on SF-268 CNS; 91.7% in the test on SF-295 CNS; 102% with SF-539 CNS; 113% in the test with UACC-257 melanoma.

Turning to `COc1ccc(Cn2cc3c(c2-c2cc(OC)c(OC)c(OC)c2)CCc2c(CN4CCOCC4)noc2-3)cc1`, the growth in the test on NCI-H23 lung was 9.12% (active); with NCI-H226 lung it was 57.9%; in the test on NCI-H322M lung, 52.7%; with HOP-62 NSCLC, 45%; with NCI-H460 lung it was 8.85% (active); in the test on HOP-92 NSCLC, 100%. The growth with NCI-H522 lung was 12.3%; in the test with A549/ATCC NSCLC it was 32.9%; with 786-0 renal, 55.4%; in the test on COLO 205 colon, 14.9%; in the test with DU-145 prostate, 20%; with K-562 leukemia it was 12.6%. Further, the growth was 43.3% with MALME-3M melanoma; 31.8% with MDA-MB-231 breast; 47.7% with SF-268 CNS; 13.3% with SF-295 CNS; 3.49% (active) with SF-539 CNS; 73.4% in the test on UACC-257 melanoma.

Turning to `COc1ccc2c(c1)Oc1nc(N)c(C#N)c(N)c1C2Sc1ccc(C)cc1` (centres undefined), the growth with NCI-H23 lung was -19.3% (active); with NCI-H226 lung it was -1.63% (active); in the test on NCI-H322M lung it was 51.9%; in the test on HOP-62 NSCLC, 100%; with NCI-H460 lung, -37.6% (active); with HOP-92 NSCLC, -35.9% (active). Also, the growth with NCI-H522 lung was -51.5% (active); with A549/ATCC NSCLC, 75.6%; in the test on 786-0 renal, -80.7% (active); in the test on COLO 205 colon, -16.7% (active); with DU-145 prostate, -50% (active); in the test on K-562 leukemia it was 4.37% (active). Further, the growth in the test with MALME-3M melanoma was -57% (active); with MDA-MB-231 breast, -77.1% (active); in the test with SF-268 CNS, 50%; in the test with SF-295 CNS, 92.9%; in the test with SF-539 CNS, -34% (active); in the test with UACC-257 melanoma, 9.55% (active).

Consider `CC/C(=C/c1cc(OC)ccc1O)c1ccc2cc(OC)ccc2[o+]1`, for which the growth with NCI-H23 lung was 64.2%; in the test with NCI-H226 lung, 78%; in the test on NCI-H322M lung, 84.2%; in the test on HOP-62 NSCLC it was 69.8%; in the test on NCI-H460 lung, 33.6%; in the test on HOP-92 NSCLC, 71%. The growth in the test with NCI-H522 lung was 24.2%; with A549/ATCC NSCLC, 58.3%; in the test with 786-0 renal, 65.9%; in the test with COLO 205 colon, 56.1%; with DU-145 prostate it was 68.6%; in the test on K-562 leukemia, 20.3%. The growth was 53.1% in the test on MALME-3M melanoma; 66.2% in the test on MDA-MB-231 breast; 61.6% with SF-268 CNS; 52.2% with SF-295 CNS; 52.7% with SF-539 CNS; 65.6% in the test on UACC-257 melanoma.
